Experimental findings from PubChem BioAssay are described below.

Calls of active or inactive are those of the source. Unless noted, how the calls were made is not given here.

Assay [1] concerns XIP peptide (Xip251-270) binding. Kind of assay: XIP fragment 251-270 binding compounds – biochemical, small-molecule microarray, fluorescence 635/667 nm, 0.1 µg/mL protein, primary screen (AID 1182). Particulars: fluorescent protein binding, 635 nm, higher = more signal, called active from +8 up or from −8 down.
For a further assay, the system named is XIP peptide (Xip251-270). Put plainly: compounds binding XIP fragment 251-270 – biochemical, small-molecule microarray, fluorescence 635/667 nm, 0.5 µg/mL protein, primary screen (AID 1183). The settings on record: fluorescence 635 nm, higher = more signal.
Assay [2] in a line: blood-stage malaria parasite viability loss – strain 3D7, DAPI fluorescence, 100 nL, primary screen (AID 1184).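 Further: parasites grown inside human red blood cells in medium with human serum.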 Particulars: P. falciparum 3D7 growth, 3 d, higher = more signal.
Assay [3] concerns the target Homeobox protein Hox-A13 (Mus musculus) (UniProt Q62424). Put plainly: disruptors of Hoxa13 oligonucleotide interaction – biochemical, fluorescence polarization, labeled oligonucleotide, primary screen (AID 1185). Particulars: Hoxa13:DNA binding, 15 min, higher = more signal, called active from +8 up or from −8 down.
Assay [4] is described as follows: blockers of DNA damage checkpoint Chk1 activation – imaging, HeLa, hydroxyurea, phospho-Chk1 antibody, percent positive cells, primary screen (AID 1186). Particulars: hydroxyurea-induced phospho-Chk1 immunofluorescence imaging, higher = more signal.
Assay [5] in a line: blockers of DNA damage checkpoint Chk1 activation – imaging, HeLa, hydroxyurea, phospho-Chk1 nuclear intensity, primary screen (AID 1187). The settings on record: hydroxyurea-induced phospho-Chk1 immunofluorescence imaging, higher = more signal.

Sequence of Homeobox protein Hox-A13 (Mus musculus) (Q62424 whole entry, looked up): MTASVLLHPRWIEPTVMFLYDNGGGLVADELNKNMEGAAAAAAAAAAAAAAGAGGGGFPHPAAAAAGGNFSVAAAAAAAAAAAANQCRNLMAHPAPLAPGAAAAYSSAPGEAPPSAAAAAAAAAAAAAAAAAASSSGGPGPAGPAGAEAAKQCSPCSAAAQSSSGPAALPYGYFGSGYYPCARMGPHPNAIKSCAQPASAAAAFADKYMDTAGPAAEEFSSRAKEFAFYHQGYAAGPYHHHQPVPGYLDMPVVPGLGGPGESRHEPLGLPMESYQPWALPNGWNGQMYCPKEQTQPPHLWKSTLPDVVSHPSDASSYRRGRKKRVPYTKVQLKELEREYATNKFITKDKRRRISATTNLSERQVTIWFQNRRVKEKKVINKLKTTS

Consider `CCOC(=O)C[C@H]1[C@H](OC(=O)c2ccccc2-c2ccccc2)[C@@H](NC(=O)c2ccc3ccccc3c2)c2cc(OCCCO)ccc2N1C(=O)c1ccc2ccccc2n1`, for which the results for the composite z-score (in assay [1]; in the assay with XIP peptide (Xip251-270)) were 0.157 (inactive) and 0.171, respectively. The z-score in assay [2] is -0.34; in assay [3] it was -2.08 (inactive); in assay [4] it was 0.308 (inactive); in assay [5], -0.334 (inactive).
For `COCCOC(=O)N1C(=O)[C@@]2(c3cc(C#CCC(C(=O)OC)C(=O)OC)ccc31)[C@H](C(=O)N1CCN(c3ncccn3)CC1)[C@H]1C(=O)O[C@H](c3ccccc3)[C@H](c3ccccc3)N1[C@@H]2c1ccc(OCCO)cc1`, the composite z-score in assay [1] is 0.262 (inactive); in the assay on XIP peptide (Xip251-270), 0.698. For the same compound, the z-score was -2.22 in assay [2], 2.45 (inactive) in assay [3], -0.576 (inactive) in assay [4] and -0.833 (inactive) in assay [5].
Take `CN(C)C(=O)[C@]1(CCC(=O)OC(C)(C)C)N=C(c2ccc(OCCCO)cc2)O[C@@H]1c1ccccc1N=[N+]=[N-]`: the composite z-score in assay [1] was 0.639 (inactive); in the assay on XIP peptide (Xip251-270), 0.803. Besides, the z-score in assay [2] was -1.84; in assay [3], -6.23 (inactive); in assay [4], 0.201 (inactive); in assay [5], 0.588 (inactive).
For the compound `CN(C)CCCNC(=O)[C@@]1(Cc2ccccc2I)c2ccccc2C(=O)N(Cc2ccccc2C(F)(F)F)[C@H]1c1ccc(CO)cc1`, the composite z-score in assay [1] was 0.165 (inactive); in the assay with XIP peptide (Xip251-270), 0.514. Besides, the z-score in assay [2] is -1.83; in assay [3], -2.47 (inactive); in assay [4] it was -0.239 (inactive); in assay [5], -0.347 (inactive).
On to `O=c1cccc(C=Cc2ccccc2)o1`, for which the composite z-score in assay [1] is -0.707 (inactive); in the assay with XIP peptide (Xip251-270), -0.764. Also, the z-score in assay [2] is -0.907; in assay [3], -0.516 (inactive); in assay [4], -0.0971 (inactive); in assay [5], -0.0437 (inactive).
As to `COC(=O)C[C@@H]1C[C@H](C)[C@]2(O1)C(=O)N(Cc1ccccc1)c1ccc(NC(C)=O)cc12`, the composite z-score in assay [1] is -0.16 (inactive); in the assay with XIP peptide (Xip251-270), 0.295. The z-score was -1.78 in assay [2], -3.77 (inactive) in assay [3], -0.139 (inactive) in assay [4] and -0.194 (inactive) in assay [5].
For `CCCCC(O)C1C=CC2C(=O)N(C3CCCCC3)C(=O)C2N1Nc1ccc(OC)cc1` (configuration not stated), the composite z-score was 0.222 (inactive) in assay [1] and 0.808 with XIP peptide (Xip251-270). Also, the z-score in assay [2] was -0.265; in assay [3], -3.58 (inactive); in assay [4] it was 0.895 (inactive); in assay [5] it was 0.719 (inactive).
With `O=C(CS)NCCCCCCNC(=O)[C@@H]1C[C@@H]2C(=O)N3CCC[C@H]3C(=O)N2[C@@H]1c1ccc(O)cc1`, the composite z-score was 0.689 (inactive) in assay [1] and 0.422 in the assay on XIP peptide (Xip251-270). The z-score in assay [2] is 0.331; in assay [3], -3.65 (inactive); in assay [4] it was -0.0018 (inactive); in assay [5], 0.499 (inactive).
With `CC(C)NC(=O)[C@@H]1c2ccccc2C(=O)N(Cc2ccccc2)[C@H]1c1ccc(CO)cc1`, the composite z-score is 0.747 (inactive) in assay [1] and -0.138 with XIP peptide (Xip251-270). For the same compound, the z-score in assay [2] is -0.679; in assay [3], -2.9 (inactive); in assay [4] it was -0.0443 (inactive); in assay [5], 0.0197 (inactive).
For the compound `[N-]=[N+]=NCc1ccccc1[C@@H]1OC(c2ccc(OCCCO)cc2)=N[C@]1(Cc1ccccc1)C(=O)N1CCCCC1`, the composite z-score was 0.34 (inactive) in assay [1] and 0.654 with XIP peptide (Xip251-270). For the same compound, the z-score in assay [2] was -2.23; in assay [3], -3.35 (inactive); in assay [4], -0.837 (inactive); in assay [5] it was -0.726 (inactive).
As for `O=C1N(CCS(=O)(=O)c2ccccc2)c2ccccc2C[C@@]12COC(c1ccc(OCCCO)cc1)=N2`, the values for the composite z-score (in assay [1]; in the assay on XIP peptide (Xip251-270)) were 2.06 (inactive) and 0.861, respectively. Also, the z-score in assay [2] was -1.39; in assay [3], -4.69 (inactive); in assay [4], -0.0621 (inactive); in assay [5], -0.223 (inactive).
On to `O=C1C2C=CC(C(O)c3ccc(-c4ccccc4)s3)N(n3cnnc3)C2C(=O)N1Cc1ccccc1` (configuration not stated), for which the figures for the composite z-score (in assay [1]; in the assay with XIP peptide (Xip251-270)) were -0.457 (inactive) and 0.951, respectively. Moreover, the z-score in assay [2] was -0.802; in assay [3] it was -2.98 (inactive); in assay [4], -0.295 (inactive); in assay [5], -0.514 (inactive).
Consider `COCCOC(=O)N1C(=O)[C@@]2(c3cc(C#CCC(C(=O)OC)C(=O)OC)ccc31)[C@H](c1ccccc1OCCO)N1[C@H](c3ccccc3)[C@H](c3ccccc3)OC(=O)[C@H]1[C@@H]2C(=O)N1CCc2cc(OC)c(OC)cc2C1`, for which the composite z-score was 0.201 (inactive) in assay [1] and 0.64 in the assay with XIP peptide (Xip251-270). For the same compound, the z-score is -2.06 in assay [2], 0.498 (inactive) in assay [3], -0.122 (inactive) in assay [4] and 0.261 (inactive) in assay [5].
Consider `COc1ccc([Si](C)(C)[C@@H]2[C@@H](CCn3cc([C@H](O)c4ccccc4)nn3)O[C@]3(C(=O)N(Cc4cccc(N5CCOC5=O)c4)c4ccccc43)[C@H]2C)cc1`, for which the results for the composite z-score (in assay [1]; in the assay with XIP peptide (Xip251-270)) were 0.672 (inactive) and 0.168, respectively. Further, the z-score in assay [2] was -2.33; in assay [3], -2.64 (inactive); in assay [4], -0.862 (inactive); in assay [5] it was 0.0282 (inactive).
As to `CCOC(=O)C1=CCC(c2ccc([N+](=O)[O-])cc2)N(S(=O)(=O)c2ccc(C)cc2)C1` (configuration not stated), the composite z-score in assay [1] is -0.15 (inactive); in the assay on XIP peptide (Xip251-270), 0.27. The z-score in assay [2] was -1.3; in assay [3], -1.24 (inactive); in assay [4], -0.021 (inactive); in assay [5], 0.144 (inactive).
Regarding `O=C1OCCC=C[C@H]2OC34C=CCN(c5ccc6ccccc6c5)C(=O)[C@H]3N(CCCCCO)C(=O)[C@@H]4C12` (some centres not stated), the composite z-score was 0.427 (inactive) in assay [1] and 0.385 with XIP peptide (Xip251-270). The z-score was 0.405 in assay [2], -5.5 (inactive) in assay [3], -0.202 (inactive) in assay [4] and 0.891 (inactive) in assay [5].
Turning to `CC(C)CNC(=O)[C@@]1(c2ccc([N+](=O)[O-])cc2)CC(=O)N(CC23CC4CC(CC(C4)C2)C3)[C@@H]1c1ccc(CO)cc1I`, the composite z-score in assay [1] is 0.106 (inactive); in the assay with XIP peptide (Xip251-270), 0.719. Further, the z-score in assay [2] is -0.534; in assay [3], -3.42 (inactive); in assay [4] it was -0.264 (inactive); in assay [5], -0.135 (inactive).
